Experiment in all cases: DAPPL (digital affinity profiling via proximity ligation, sequencing); 10 mM Tris-HCl pH 7.5, 50 mM NaCl, 1 mM DTT, 4% glycerol, room temperature, 30 min; GST-TFs on glutathione beads, 16-mer random dsDNA library, 0.1% formaldehyde crosslink after washing; high values mean tight binding
One experiment deals with T1, FEV (Homo sapiens, UniProt Q99581 1-238).
T1 sequence: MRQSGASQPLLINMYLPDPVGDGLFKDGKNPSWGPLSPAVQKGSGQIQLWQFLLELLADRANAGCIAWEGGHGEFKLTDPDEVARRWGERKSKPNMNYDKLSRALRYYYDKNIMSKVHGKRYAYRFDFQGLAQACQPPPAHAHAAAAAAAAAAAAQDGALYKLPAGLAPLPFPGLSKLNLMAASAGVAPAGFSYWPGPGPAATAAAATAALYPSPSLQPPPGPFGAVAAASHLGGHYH
The conditions noted are these: protein: recombinant; tags: N-terminal GST; dsDNA, one strand shown. A digest of the protocol: (§1)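 In yeast, human transcription factors were expressed with a GST fusion, then pulled down on glutathione beads and given DNA barcodes. Pooled with a tag-only sample, they were exposed to 200 nmole of a 16-mer random double-stranded DNA library (Tris/NaCl/DTT/glycerol buffer, room temperature, 30 min), washed, crosslinked with 0.1% formaldehyde, proximity-ligated using BsaI/T4 ligase for 1 h at 37 °C, PCR-amplified and read on an Illumina NextSeq500. Each hexamer's frequency of reads for a factor, divided by the matching frequency for the tag-only sample, gives the binding signal.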

The target of the next experiment is ETV5 (Homo sapiens, UniProt P41161 1-510). The conditions noted are these: protein: recombinant; tags: N-terminal GST; dsDNA, one strand shown. A digest of the protocol:
as §1

The next experiment deals with HSF1 (Homo sapiens, UniProt Q00613 1-529). As to conditions: protein: recombinant; tags: N-terminal GST; chain copies: 3; dsDNA, one strand shown. A digest of the protocol: as §1
For the next experiment, the target named is T2, SPIC (Homo sapiens, UniProt Q8N5J4 1-248).
T2 sequence: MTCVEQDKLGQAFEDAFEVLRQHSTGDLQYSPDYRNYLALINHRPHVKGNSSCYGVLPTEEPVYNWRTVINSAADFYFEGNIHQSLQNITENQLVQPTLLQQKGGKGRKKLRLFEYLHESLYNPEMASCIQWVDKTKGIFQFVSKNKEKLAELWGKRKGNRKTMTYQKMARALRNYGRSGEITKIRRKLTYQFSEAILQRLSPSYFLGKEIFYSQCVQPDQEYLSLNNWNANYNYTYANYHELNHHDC
As to conditions: protein: recombinant; tags: N-terminal GST; dsDNA, one strand shown. A digest of the protocol:
as §1

In another experiment the target is ELF4 (Homo sapiens, UniProt Q99607 1-663). As to conditions: protein: recombinant; tags: N-terminal GST; dsDNA, one strand shown. A digest of the protocol:
as §1

A further experiment addresses T3, ELK4 (Homo sapiens, UniProt P28324-2 1-405).
T3 sequence: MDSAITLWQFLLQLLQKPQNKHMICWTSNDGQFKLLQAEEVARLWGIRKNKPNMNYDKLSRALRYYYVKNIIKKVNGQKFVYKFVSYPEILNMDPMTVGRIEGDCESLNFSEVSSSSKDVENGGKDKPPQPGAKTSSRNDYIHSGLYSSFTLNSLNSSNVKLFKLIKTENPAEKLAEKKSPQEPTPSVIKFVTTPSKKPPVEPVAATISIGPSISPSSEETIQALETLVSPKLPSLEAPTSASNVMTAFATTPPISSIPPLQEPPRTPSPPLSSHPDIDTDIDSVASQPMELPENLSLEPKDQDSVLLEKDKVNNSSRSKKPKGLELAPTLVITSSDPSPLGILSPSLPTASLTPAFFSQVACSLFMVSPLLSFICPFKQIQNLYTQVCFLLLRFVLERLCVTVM
The conditions noted are these: protein: recombinant; tags: N-terminal GST; dsDNA, one strand shown. A digest of the protocol:
as §1

The target of the next experiment is T4, ETV2 (Homo sapiens, UniProt O00321 1-342).
T4 sequence: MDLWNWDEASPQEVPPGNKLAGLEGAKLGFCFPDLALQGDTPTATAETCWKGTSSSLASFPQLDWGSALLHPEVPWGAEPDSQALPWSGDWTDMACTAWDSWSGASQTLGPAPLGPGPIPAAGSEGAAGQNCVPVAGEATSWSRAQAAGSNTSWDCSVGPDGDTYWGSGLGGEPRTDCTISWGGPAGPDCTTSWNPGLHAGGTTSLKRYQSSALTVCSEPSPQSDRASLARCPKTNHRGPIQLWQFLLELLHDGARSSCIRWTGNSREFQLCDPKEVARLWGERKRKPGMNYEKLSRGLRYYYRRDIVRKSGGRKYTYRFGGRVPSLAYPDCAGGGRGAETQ
As to conditions: protein: recombinant; tags: N-terminal GST; dsDNA, one strand shown. A digest of the protocol: as §1

For another experiment, the target named is T5, ELF3 (Homo sapiens, UniProt P78545 1-371).
T5 sequence: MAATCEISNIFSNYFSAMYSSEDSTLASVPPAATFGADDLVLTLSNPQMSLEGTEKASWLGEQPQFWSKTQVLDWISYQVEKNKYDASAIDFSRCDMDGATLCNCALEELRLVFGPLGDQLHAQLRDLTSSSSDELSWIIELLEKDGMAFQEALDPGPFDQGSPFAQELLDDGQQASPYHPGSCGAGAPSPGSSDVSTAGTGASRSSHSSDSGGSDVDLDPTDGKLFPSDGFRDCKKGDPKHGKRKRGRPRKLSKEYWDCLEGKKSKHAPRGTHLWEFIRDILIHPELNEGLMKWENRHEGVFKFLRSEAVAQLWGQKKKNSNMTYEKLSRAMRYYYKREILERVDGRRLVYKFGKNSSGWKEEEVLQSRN
As to conditions: protein: recombinant; tags: N-terminal GST; dsDNA, one strand shown. A digest of the protocol: as §1

Another experiment deals with CRX (Homo sapiens, UniProt O43186 1-299). As to conditions: protein: recombinant; tags: N-terminal GST; dsDNA, one strand shown. A digest of the protocol:
as §1

The target in another experiment is ETV1 (Homo sapiens, UniProt P50549 1-477). As to conditions: protein: recombinant; tags: N-terminal GST; dsDNA, one strand shown. A digest of the protocol:
as §1

Sequence of ETV5 (P41161 whole entry): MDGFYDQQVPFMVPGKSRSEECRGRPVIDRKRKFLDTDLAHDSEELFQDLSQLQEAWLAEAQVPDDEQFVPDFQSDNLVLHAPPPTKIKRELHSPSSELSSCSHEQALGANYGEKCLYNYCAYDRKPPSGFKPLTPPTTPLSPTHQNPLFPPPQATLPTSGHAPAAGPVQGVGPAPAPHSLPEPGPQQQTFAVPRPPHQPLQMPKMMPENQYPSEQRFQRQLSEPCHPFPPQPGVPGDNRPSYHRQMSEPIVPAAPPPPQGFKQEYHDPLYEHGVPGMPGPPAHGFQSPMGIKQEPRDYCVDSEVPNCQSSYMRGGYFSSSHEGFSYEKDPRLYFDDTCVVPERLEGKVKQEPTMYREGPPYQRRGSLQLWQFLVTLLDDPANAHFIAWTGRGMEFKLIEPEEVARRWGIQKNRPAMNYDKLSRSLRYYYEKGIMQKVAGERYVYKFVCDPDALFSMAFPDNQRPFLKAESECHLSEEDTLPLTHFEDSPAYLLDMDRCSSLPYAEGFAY
Sequence of CRX (O43186 whole entry): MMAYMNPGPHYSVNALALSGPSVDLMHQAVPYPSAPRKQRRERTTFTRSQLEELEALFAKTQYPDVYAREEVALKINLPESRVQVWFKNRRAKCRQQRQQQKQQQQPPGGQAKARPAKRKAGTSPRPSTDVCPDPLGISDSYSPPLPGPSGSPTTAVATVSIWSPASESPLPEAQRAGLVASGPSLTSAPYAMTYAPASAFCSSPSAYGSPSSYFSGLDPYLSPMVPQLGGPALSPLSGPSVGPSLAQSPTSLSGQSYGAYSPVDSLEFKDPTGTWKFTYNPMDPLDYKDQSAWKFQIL
Sequence of HSF1 (Q00613 whole entry): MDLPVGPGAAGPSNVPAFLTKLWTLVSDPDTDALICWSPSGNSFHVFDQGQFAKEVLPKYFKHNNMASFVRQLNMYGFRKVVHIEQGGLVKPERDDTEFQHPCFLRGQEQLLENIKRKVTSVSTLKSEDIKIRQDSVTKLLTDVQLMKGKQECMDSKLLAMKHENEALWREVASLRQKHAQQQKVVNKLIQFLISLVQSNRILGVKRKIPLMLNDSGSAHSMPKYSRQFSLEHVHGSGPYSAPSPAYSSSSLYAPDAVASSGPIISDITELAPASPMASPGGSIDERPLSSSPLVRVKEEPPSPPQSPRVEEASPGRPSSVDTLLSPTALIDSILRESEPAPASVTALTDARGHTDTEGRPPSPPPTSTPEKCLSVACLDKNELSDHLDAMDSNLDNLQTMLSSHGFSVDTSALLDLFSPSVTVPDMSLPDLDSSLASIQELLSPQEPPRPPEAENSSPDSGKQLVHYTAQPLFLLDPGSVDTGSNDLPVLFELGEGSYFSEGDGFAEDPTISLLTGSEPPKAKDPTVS
Sequence of ELF4 (Q99607 whole entry): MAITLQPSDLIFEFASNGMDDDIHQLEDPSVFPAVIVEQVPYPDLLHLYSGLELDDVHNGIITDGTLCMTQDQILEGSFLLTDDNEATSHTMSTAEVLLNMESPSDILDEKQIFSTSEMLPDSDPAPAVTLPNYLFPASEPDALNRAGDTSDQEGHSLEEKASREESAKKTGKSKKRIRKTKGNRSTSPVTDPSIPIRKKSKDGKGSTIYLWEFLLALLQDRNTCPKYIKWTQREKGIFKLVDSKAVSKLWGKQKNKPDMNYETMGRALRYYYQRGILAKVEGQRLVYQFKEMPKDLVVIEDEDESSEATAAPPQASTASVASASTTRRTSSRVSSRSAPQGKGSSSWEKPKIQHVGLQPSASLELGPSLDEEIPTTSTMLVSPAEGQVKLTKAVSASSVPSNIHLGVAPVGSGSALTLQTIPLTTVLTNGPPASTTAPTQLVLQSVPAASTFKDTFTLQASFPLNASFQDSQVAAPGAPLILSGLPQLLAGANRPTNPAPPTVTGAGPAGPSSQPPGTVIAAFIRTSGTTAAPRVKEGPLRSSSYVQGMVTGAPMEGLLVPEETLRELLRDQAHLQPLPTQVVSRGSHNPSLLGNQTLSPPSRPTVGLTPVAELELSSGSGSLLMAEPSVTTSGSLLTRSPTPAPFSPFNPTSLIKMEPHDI
Sequence of ETV1 (P50549 whole entry): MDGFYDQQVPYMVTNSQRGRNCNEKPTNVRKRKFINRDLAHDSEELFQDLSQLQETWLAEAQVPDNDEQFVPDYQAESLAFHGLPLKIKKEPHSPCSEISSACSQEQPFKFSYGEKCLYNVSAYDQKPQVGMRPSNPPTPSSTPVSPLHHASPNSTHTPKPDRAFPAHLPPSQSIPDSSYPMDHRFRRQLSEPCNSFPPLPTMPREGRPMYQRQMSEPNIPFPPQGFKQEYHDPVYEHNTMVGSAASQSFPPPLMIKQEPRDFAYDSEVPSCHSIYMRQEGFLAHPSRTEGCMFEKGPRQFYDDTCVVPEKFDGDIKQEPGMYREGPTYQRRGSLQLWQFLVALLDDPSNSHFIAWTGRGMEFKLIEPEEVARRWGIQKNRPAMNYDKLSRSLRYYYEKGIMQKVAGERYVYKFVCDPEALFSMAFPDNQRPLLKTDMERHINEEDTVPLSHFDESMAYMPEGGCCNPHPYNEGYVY

For the sequence CGCTCT, the binding signal with FEV is 1.27 fold enrichment (6-mer frequency, TF over GST control); with ETV5, 1.34 fold enrichment (6-mer frequency, TF over GST control); with HSF1, 1.17 fold enrichment (6-mer frequency, TF over GST control); with SPIC, 1.31 fold enrichment (6-mer frequency, TF over GST control); in the experiment with ELF4, 1.39 fold enrichment (6-mer frequency, TF over GST control); with ELK4 it was 1.07 fold enrichment (6-mer frequency, TF over GST control). The binding signal with ETV2 is 1.12 fold enrichment (6-mer frequency, TF over GST control); in the experiment with ELF3, 1.24 fold enrichment (6-mer frequency, TF over GST control); with CRX it was 1.05 fold enrichment (6-mer frequency, TF over GST control); with ETV1, 1.25 fold enrichment (6-mer frequency, TF over GST control).

(Values after article PMC7862700, “An all-to-all approach to the identification of sequence-specific readers for epigenetic DNA modifications on cytosine”.)
